Laboratory results: PubChem BioAssay (NCI)
The panel holds about 83,000 compounds, 20% with a hit somewhere; the sample as a whole holds those more often.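 Negative percent growth values reflect cell death: -40 means 40% of the cells present at the start died, and -100 means all died.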 Unmarked numbers belong to inactive results. Activity calls are given as the source filed them.

The molecules below were run on HS 578T breast (assay: NCI-60 one-dose screen, 48 h (100 = growth as untreated, 0 = no growth, -100 = all killed)). Details: 10 µM unless noted.
Experimental: Growth inhibition of the HS 578T human tumor cell line is measured as a screen for anti-cancer activity. Cells are grown in 96 well plates and exposed to the test compound for 48 hours. Compounds are tested at a single concentration, which is 10^-5 M for most compounds. The reported endpoint is percent growth (GI% or GIPRCNT), where numbers from 0 - 100% represent growth inhibition, and numbers from -100% - 0 represent cell death. For example, a value of 40 represents 60% growth inhibition. A value of 0 means no net growth occurred over the course of the experiment. A value of -40 indicates 40% of cells at the beginning of the experiment died by the end of the experiment. A value of -100 means all cells are dead at the end of the experiment.
NCI-60 Human Tumor Cell Lines Screen was performed using the standard one-dose NCI protocol, which is described in more detail at https://dtp.cancer.gov/discovery_development/nci-60/default.htm.
Compounds with GIPRCNT values below 10 were considered active. Activity score was based on GIPRCNT using the following formula: […]
Score is 0 for GIPRCNT values of 100 or above, 50 for GIPRCNT values of 0, and 100 for GIPRCNT values of -100.
With `CCCCCc1ccc(S(=O)(=O)Nc2cc(-c3csc(NC(=O)CN4CCN(CCO)CC4)n3)ccc2OC)cc1` the growth was 52.8%. With `CCNC(=O)Oc1ccc(/C(=C(/C)c2ccccc2)c2ccc(OCCN3CCCCCC3)cc2)cc1` the growth was -12.8% (active). In the case of `C=CCOc1cccc(/C=C2\SC(=S)N(C3CC(=O)N(c4ccc(Br)cc4)C3=O)C2=O)c1` (stereo not given), the growth was 106%. With `NC(N)=Nc1ccc(Oc2cccc(Nc3ccc(Br)c(C(F)(F)F)c3)c2)cn1` the growth was -15.3% (active). `COc1ccc([C@H]2[C@H](O)C(=O)N2c2cc(OC)c(OC)c(OC)c2)cc1F` was tested, and the growth was 3.89% (active). In the case of `CCN(CC)c1ccc2c(c1)Oc1nc(N)c(C#N)c(N)c1C2Sc1ccc(C)cc1` (stereo not given), the growth was -18.8% (active). With `CNC(=O)c1cc(N2CCc3cc(NC(=O)Nc4ccc(Cl)c(C(F)(F)F)c4)ccc32)ccn1` the growth was 44.8%. `Cn1ccnc1C(=O)/C=C/c1ccc(NC(=O)c2c(F)c(F)c(F)c(F)c2F)cc1` was tested, and the growth was 112%. In the case of `CCCCCc1ccc(S(=O)(=O)Nc2cc(-c3csc(NC(=O)CN4CCN(C)CC4)n3)ccc2N2CCN(C)CC2)cc1`, the growth was -24.3% (active). Molecule `COc1cccc(/C=C(/C)c2ccc3cccc(OC)c3[o+]2)c1O` has a growth of 101%. `Cc1cc(-c2ccc(Cl)cc2)n(Cc2nnc(SCC(=O)Nc3ccc(S(N)(=O)=O)cc3)n2-c2ccc([N+](=O)[O-])cc2)n1` showed a growth of 96.7%. `Clc1cccc(/C=N/Nc2nc(N/N=C/c3cccc(Cl)c3Cl)nc(N3CCCCC3)n2)c1Cl` showed a growth of 85%. `NS(=O)(=O)c1ccc(Nc2nc(N/N=C/c3c[nH]c4ccccc34)nc(Nc3ccccc3)n2)cc1` gave a growth of 42.2%. Molecule `COC(=O)C(Cc1ccccc1)Nc1nc(NC(Cc2ccccc2)C(=O)OC)nc(N2CCOCC2)n1` (stereo not given) has a growth of 101%. `COc1cc(/C=C2\C(=O)Nc3ccccc32)ccc1OCc1ccc(F)cc1` showed a growth of 115%. `N#Cc1cccc(CN2CCC3=C(C2)C(=O)N(Cc2ccc(Cl)cc2)C2=NCCN23)c1` showed a growth of 45.5%. Molecule `COc1ccc(NC(=O)Nc2ccc3c(ccn3C(=O)c3cccc(F)c3)c2)cc1` has a growth of 31.6%. With `O=S(=O)(Nc1ccc(I)cc1Cl)c1ccc(-c2cnc(C3CC3)o2)cc1` the growth was 17.3%. `C=C(C)[C@@H]1CC[C@]2(C(=O)NCCCCCN(CCC#N)CCC#N)CC[C@]3(C)[C@H](CC[C@@H]4[C@@]5(C)CCC(=O)C(C)(C)[C@@H]5CC[C@]43C)[C@@H]12` showed a growth of 103%. For `N#Cc1cccc(NC(=O)c2cc(-c3ccc(F)cc3F)ccc2O)c1`, the growth was 3.15% (active). With `C#Cc1nc(C(=O)NCCC(=O)Nc2ccc(NC(=O)c3ccc(/C=C/C(=O)c4nccn4C)cc3)cc2)cs1` the growth was 86.7%. In the case of `CNC(=O)c1c(NC(=O)c2cccc(C(F)(F)F)c2F)sc2c1CCC(=O)C2`, the growth was 8.98% (active). Molecule `O=S(=O)(NCCCNc1nccc(-c2[nH]c(-c3ccccc3)nc2-c2ccc(Cl)c(O)c2)n1)c1ccc(Br)cc1` has a growth of 63.2%. With `CN1CCN(Cc2ccc(NC(=O)c3cncc(C#Cc4cnc5ccc(OCC(C)(C)O)nn45)c3)cc2C(F)(F)F)CC1` the growth was -36.9% (active). `C=CCn1c(SCC(=O)Nc2ccc(C(=O)/C=C/c3cccc([N+](=O)[O-])c3)cc2)nnc1-c1c[nH]c2ccccc12` showed a growth of 102%. `Nc1nc(Nc2ccccc2SSc2ccccc2Nc2nc(N)nc(-c3ccccc3)n2)nc(-c2ccccc2)n1` gave a growth of 84.3%. For `O=c1c2ccccc2nc(COc2ccccc2)n1NS(=O)(=O)c1ccc(Cl)cc1`, the growth was 75%. With `COc1cc2oc(-c3cccc(N)c3)cc(=O)c2c(OC)c1OC` the growth was 115%. Work on `Cn1cc(-c2cc(N)n3nc(-c4cn(C)c5ccccc45)cc3n2)c2ccccc21` yielded a growth of 124%. Work on `C=C=COc1cccc(/C(N)=N/C(N)=N/c2nc3ccccc3s2)c1` yielded a growth of 59.9%. Molecule `COc1cc(-c2nn(C(C)(C)C)cc2-c2ccnc(NCCCNS(=O)(=O)c3ccc(C)cc3)n2)ccc1Cl` has a growth of 76.6%. With `CS(=O)(=O)Nc1cc(-c2ccc3ncc(C#N)c(Nc4cccc(Cl)c4F)c3c2)cnc1Cl` the growth was -26.6% (active). In the case of `NS(=O)(=O)c1ccc(Nc2cc(-c3ccccc3)nc(SCC(=O)c3ccccc3)n2)cc1`, the growth was 107%. With `Cc1cc(C(NC(=O)CCCCCNc2cccc3c2C(=O)N(C2CCC(=O)NC2=O)C3=O)c2ccc3c(c2)OC(F)(F)O3)c(O)c2ncccc12` (stereo not given) the growth was 37.7%. `Oc1cccc2ccc(-c3nnc(SCc4ccc(O)c5ncccc45)n3-c3ccccc3)nc12` showed a growth of 18.5%. For `C=C(C=O)[C@@H]1CC[C@]2(C)[C@H](CC=C3[C@H]4[C@@H](C)[C@H](C)CC[C@]4(C(=O)OC)CC[C@]32C)[C@@]1(C)CCC#N`, the growth was -14.4% (active). `O=C(NNc1nc2cc(F)ccc2n2cccc12)c1ccncn1` was tested, and the growth was 42.8%. `CN1CCN(Cc2ccc(NC(=O)c3cncc(C#Cc4cnn5cccnc45)c3)cc2C(F)(F)F)CC1` showed a growth of 27.2%. For `CCOc1ccccc1NC1=C(Cl)C(=O)c2nc(C)ccc2C1=O`, the growth was 1.05% (active). `COc1cc(-c2nnc(SCc3ccc(O)c4ncccc34)n2-c2ccccc2)cc(OC)c1OC` was tested, and the growth was 20.3%.
